Data as given in the supplement of paper PMC13380429.

Tests used:
[1] = tested on: Vero E6 infected with SARS-CoV-2; assay: morphology score (similarity to uninfected cells); higher = more like uninfected cells; conditions: 24 h
[2] = tested on: Vero E6 infected with SARS-CoV-2; assay: SARS-CoV-2 infection rate relative to infected DMSO; higher = more infection, active = 60 or less; conditions: 24 h

SMILES | morphology score [1] | SARS-CoV-2 infection rate [2]
Cc1ccc(Oc2ccccc2-c2csc(N=C3NCCCN3)n2)c(C)c1 [abafungin] (10 µM) | 0.0754 | 100% (inactive)
CNCCn1c(=O)c2cc(OC)c(OC)cc2c2cnc3cc4c(cc3c21)OCO4 (10 µM) | -0.381 | 118% (inactive)
CC[C@@H](C(=O)[C@@H](C)[C@@H](O)[C@H](C)[C@@H]1O[C@@H]([C@@H](CC)C(=O)O)CC[C@@H]1C)[C@H]1O[C@]2(C=C[C@@H](O)[C@]3(CC[C@@](C)([C@H]4CC[C@](O)(CC)[C@H](C)O4)O3)O2)[C@H](C)C[C@@H]1C [Salinomycin (Procoxacin)] (10 µM) | -0.00386 | 108% (inactive)
CC(C)c1c2cc(-c3ccnc(N[C@H]4CC[C@H](NC5CCOCC5)CC4)n3)ccc2nn1C (0.833333 µM) | 0.108 | 90.5% (inactive)
O=C(CC(c1ccccc1)c1ccccc1)N1CCN(C(c2ccccc2)c2ccccc2)CC1 (10 µM) | 0.0825 | 102% (inactive)
CC(C(=O)O)c1cccc(C(=O)c2ccccc2)c1 (stereo not given) [ketoprofen] (10 µM) | 0.173 | 102% (inactive)
O=C1CC2(CCCC2)CC(=O)N1CCNC[C@H]1COc2ccccc2O1 (10 µM) | -0.0647 | 113% (inactive)
Nc1nc2[nH]cnc2c(=S)[nH]1 [thioguanine] (0.833333 µM) | 0.218 | 98.5% (inactive)
NC(=O)NC(=O)Cc1ccccc1 [phenacemide] (10 µM) | 0.0778 | 114% (inactive)
CCOCCOc1ccccc1C(N)=O [etosalamide] (10 µM) | 0.0693 | 104% (inactive)
CCc1cncnc1N1CCN(Cc2nc3cc(C(F)(F)F)ccc3[nH]2)CC1 (10 µM) | -0.441 | 116% (inactive)
Cc1cc2nc3c(=O)[nH]c(=O)nc-3n(C[C@H](O)[C@H](O)[C@H](O)COP(=O)(O)O)c2cc1C [riboflavin-5-phosphate-sodium] (10 µM) | 0.173 | 102% (inactive)
NCCCNCCSP(=O)(O)O [amifostine] (10 µM) | 0.164 | 100% (inactive)
Cn1nc(C(C)(C)C)cc1C(=O)N[C@@H](Cc1cccc(Cl)c1)C(=O)NCC#N [cathepsin-inhibitor-1] (10 µM) | 0.186 | 97.5% (inactive)
O=C[C@H](F)[C@@H](O)[C@@H](O)[C@H](O)CO [2-fluoro-2-deoxy-D-galactose] (10 µM) | 0.127 | 116% (inactive)
O=C(O)c1cc(N2N=C(C(F)(F)F)/C(=C/c3ccc(-c4ccccc4)o3)C2=O)ccc1Cl (10 µM) | 0.185 | 97% (inactive)
CN(C)CCN1C(=O)c2cccc3cc(NC(N)=O)cc(c23)C1=O [unbs-5162] (10 µM) | 0.115 | 102% (inactive)
N#CN1CCCC1 [pyrrolidine-1-carbonitrile] (10 µM) | 0.254 | 92% (inactive)
Nc1ccc(F)cc1NC(=O)c1ccc(CNC(=O)/C=C/c2cccnc2)cc1 [chidamide] (0.833333 µM) | -0.0654 | 107% (inactive)
COc1cc(N2CCN(C)CC2)ccc1Nc1nccc(-c2cn(C)c3cnccc23)n1 (0.833333 µM) | 0.377 | 100% (inactive)

SMILES | morphology score [1] | SARS-CoV-2 infection rate [2]
CCOC(=S)SSC(=S)OCC [dixanthogen] (10 µM) | -0.0377 | 106% (inactive)
CCOP(=S)(OCC)Oc1nc(Cl)c(Cl)cc1Cl [chlorpyrifos] (10 µM) | -0.24 | 112% (inactive)
CC(C)(Oc1ccc(C2CC2(Cl)Cl)cc1)C(=O)O (stereo not given) [ciprofibrate] (10 µM) | -0.0908 | 109% (inactive)
OCCn1cc(-c2cnc3nnn(Cc4ccc5ncccc5c4)c3n2)cn1 (10 µM) | -0.0332 | 99% (inactive)
CCN1CCN(c2cc3c(cc2F)c(=O)c(C(=O)O)cn3C2CC2)CC1 [enrofloxacin] (10 µM) | 0.0599 | 112% (inactive)
COc1ccc2c(c1)c(CC(=O)O)c(C)n2C(=O)c1ccc(Cl)cc1 [indomethacin] (10 µM) | 0.0755 | 104% (inactive)
C[N+]1(C)[C@@H]2C[C@@H](OC(=O)C(O)(c3cccs3)c3cccs3)C[C@H]1[C@@H]1O[C@@H]12 [tiotropium] (10 µM) | 0.0776 | 100% (inactive)
NC1=NCC2c3ccccc3Cc3ccccc3N12 (stereo not given) [epinastine] (10 µM) | 0.0427 | 114% (inactive)
C=C1CC/C=C(\C)CC[C@@H]2[C@@H]1CC2(C)C [g-caryophyllene] (10 µM) | 0.0545 | 95% (inactive)
CCC(N)C(O)c1ccc(O)c(O)c1 (stereo not given) [ethylnorepinephrine] (10 µM) | -0.108 | 106% (inactive)
CCOC(=O)CSCCC1NC(C(=O)O)CS1 (stereo not given) [letosteine] (10 µM) | -0.0697 | 117% (inactive)
O=C(Nc1ncc(SCCN2CCCC2)s1)[C@]1(c2ccc(S(=O)(=O)C3CC3)cc2)C[C@H]1C1CCCCC1 (10 µM) | 0.767 | 17% (active)
Cc1cc(-n2c(=O)[nH]c(=O)n(C)c2=O)ccc1Oc1ccc(SC(F)(F)F)cc1 [toltrazuril] (10 µM) | 0.184 | 107% (inactive)
CS(=O)(=O)c1cccc(CNc2nc(Nc3ccc4c(c3)CCC(=O)N4)ncc2C(F)(F)F)c1 (0.833333 µM) | 0.138 | 114% (inactive)
COc1ccc(Cl)c(Nc2nc3ccccc3nc2NS(=O)(=O)c2cccc(NC(=O)C(C)(C)N)c2)c1 [pilaralisib] (10 µM) | 0.0424 | 103% (inactive)
Clc1ccc(CO/N=C(\Cn2ccnc2)c2ccc(Cl)cc2Cl)c(Cl)c1 [oxiconazole] (10 µM) | -0.0771 | 114% (inactive)
O=C(c1cn(Cc2cncn2Cc2ccc(Br)cc2)cc1-c1cccc2ccccc12)N1CCOCC1 (0.833333 µM) | 0.342 | 94.5% (inactive)
Cn1ncc(Cl)c1-c1cc(C(=O)N[C@H](CN)Cc2cccc(F)c2)sc1Cl (10 µM) | 0.197 | 107% (inactive)
CC(N)CCCC(C)(C)O (stereo not given) [heptaminol] (10 µM) | -0.15 | 111% (inactive)
CCCC[N+]1(C)[C@@H]2C[C@@H](OC(=O)[C@H](CO)c3ccccc3)C[C@H]1[C@@H]1O[C@@H]12 (stereo not given in full) [butylscopolamine-bromide] (10 µM) | 0.191 | 102% (inactive)

SMILES | morphology score [1] | SARS-CoV-2 infection rate [2]
CNC(=O)c1ccc2cc([C@@]3(O)CCn4cncc43)ccc2c1 [orteronel] (10 µM) | 0.0827 | 106% (inactive)
Cc1noc2c1-c1ccccc1C(c1ccc(Cl)cc1)=N[C@H]2CC(N)=O (10 µM) | -0.0562 | 108% (inactive)
CC1C(=O)OC2C(O)C34C5CC(C(C)(C)C)C36C(OC(=O)C6O)OC4(C(=O)O5)C12O (stereo not given) [ginkgolide-B] (10 µM) | 0.264 | 93% (inactive)
COc1ccc(-c2cc(=O)c3c(O)cc(O[C@@H]4O[C@H](CO[C@@H]5O[C@@H](C)[C@H](O)[C@@H](O)[C@H]5O)[C@@H](O)[C@H](O)[C@H]4O)cc3o2)cc1O [diosmin] (10 µM) | -0.119 | 106% (inactive)
COc1cc2c(NC3CCN(C(C)C)CC3)nc(C3CCCCC3)nc2cc1OCCCN1CCCC1 (10 µM) | 0.297 | 22.5% (active)
CC(O)(C(=O)Nc1ccc(S(=O)(=O)c2ccccc2)cc1)C(F)(F)F (stereo not given) (10 µM) | 0.347 | 78% (inactive)
Cc1cccc(C)c1NC(=O)c1ccc(N)cc1 [ameltolide] (10 µM) | -0.146 | 109% (inactive)
CN1CCN(CCCN2c3ccccc3Sc3ccc(Cl)cc32)CC1 [prochlorperazine] (10 µM) | 0.742 | 27.5% (active)
Cc1nc2sccn2c(=O)c1CCN1CCC(=C(c2ccccc2)c2ccc(F)cc2)CC1 (10 µM) | 0.149 | 81.5% (inactive)
CCCCC(=O)O[C@]1(C(=O)CO)[C@@H](C)C[C@H]2[C@@H]3CCC4=CC(=O)C=C[C@]4(C)[C@@]3(F)[C@@H](O)C[C@@]21C (10 µM) | -0.0636 | 112% (inactive)
CCN(CC)CCCC(C)Nc1c2ccc(Cl)cc2nc2ccc(OC)cc12 (stereo not given) [mepacrine] (0.833333 µM) | 0.481 | 55.5% (active)
COc1ccc(C(=O)N2CCCc3cc(C4=NNC(=O)SC4C)ccc32)cc1OC (stereo not given) (0.833333 µM) | -0.177 | 109% (inactive)
COc1ccc(CCc2nc3cc(-c4c(C)noc4C)ccc3n2C[C@H](C)N2CCOCC2)cc1Cl (0.833333 µM) | -0.0905 | 113% (inactive)
Oc1ccc(-c2nc3cc(O)cc(Br)c3o2)cc1 (10 µM) | 0.128 | 94.5% (inactive)
Cc1cc(O)c2c(c1)C(=O)c1cccc(O)c1C2=O [chrysophanic-acid] (10 µM) | -0.0993 | 110% (inactive)
COC(=O)C1=C(C)NC(C)=C(C(=O)OCCCN2CCC(c3ccccc3)(c3ccccc3)CC2)[C@@H]1c1cccc([N+](=O)[O-])c1 [dexniguldipine] (0.833333 µM) | 0.134 | 97.5% (inactive)
CCN(c1cc(C#CCN2CCOCC2)cc(C(=O)NCc2c(C)cc(C)[nH]c2=O)c1C)[C@H]1CC[C@H](N(C)CCOC)CC1 (10 µM) | 0.163 | 100% (inactive)
C[C@H]1[C@H](OC(=O)CCC(=O)O)O[C@@H]2O[C@@]3(C)CC[C@H]4[C@H](C)CC[C@@H]1[C@@]24OO3 [artesunate] (0.833333 µM) | 0.157 | 97% (inactive)
CCCCCCCCCCCCOS(=O)(=O)O [dodecyl-sulfate] (10 µM) | 0.0848 | 103% (inactive)
COc1cc(C[C@@H]2NCCc3cc(O)c(O)cc32)cc(OC)c1OC [trimethoquinol] (10 µM) | 0.0323 | 99.5% (inactive)
